# Measurements as given in PubChem BioAssay (NCI).
# The panel holds about 83,000 compounds, 20% with a hit somewhere; the sample as a whole holds those more often.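 Method: cells in 96-well plates; compound added at one concentration; 48 h incubation; percent growth measured; values under 10 scored active.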 The source made the active and inactive calls.
# Test system: MDA-MB-435 melanoma
# Assay: NCI-60 one-dose screen, 48 h (100 = growth as untreated, 0 = no growth, -100 = all killed)
# Conditions: 10 µM unless noted
# Experimental: Growth inhibition of the MDA-MB-435 human Melanoma tumor cell line is measured as a screen for anti-cancer activity. Cells are grown in 96 well plates and exposed to the test compound for 48 hours. Compounds are tested at a single concentration, which is 10^-5 M for most compounds. The reported endpoint is percent growth (GI% or GIPRCNT), where numbers from 0 - 100% represent growth inhibition, and numbers from -100% - 0 represent cell death. For example, a value of 40 represents 60% growth inhibition. A value of 0 means no net growth occurred over the course of the experiment. A value of -40 indicates 40% of cells at the beginning of the experiment died by the end of the experiment. A value of -100 means all cells are dead at the end of the experiment.
# NCI-60 Human Tumor Cell Lines Screen was performed using the standard one-dose NCI protocol, which is described in more detail at https://dtp.cancer.gov/discovery_development/nci-60/default.htm.
# Compounds with GIPRCNT values below 10 were considered active. Activity score was based on GIPRCNT using the following formula: […]
# Score is 0 for GIPRCNT values of 100 or above, 50 for GIPRCNT values of 0, and 100 for GIPRCNT values of -100.
row,SMILES,growth
1,Cc1nc2c(=O)nc3s/c(=C\c4ccco4)c(=O)n3c2nc1C,94.1% (inactive)
2,COc1ccc(/C=C/c2ccc3ccccc3n2)c(OC)c1,-5.31% (active)
3,COc1cc2nc3sc(C(=O)Nc4ccc(C(=O)OC(C)C)cc4)c(C(=O)Nc4ccc(Cl)cc4C)n3c(=O)c2cc1OC,76.5% (inactive)
4,CCNc1ccc(-c2nc3ccccc3n3cccc23)cc1,80.7% (inactive)
5,Cc1c(Cl)cccc1C(=O)Nc1nc2c(s1)CN(C(=O)c1ccc(C(F)(F)F)cc1)CC2,-12.4% (active)
6,CCN1CCN(CC(=O)Nc2nc3ccc(NCc4ccc(F)cc4)cc3s2)CC1,93.4% (inactive)
7,CCOC(=O)c1c(C)nc2ccccc2c1/C=C/c1cccs1,88.7% (inactive)
8,Cc1ccc(C)c(/C=C2\CN(C(=O)OC(C)(C)C)C/C(=C\c3cc(C)ccc3C)C2=O)c1,-9.21% (active)
9,COCCn1cc(-c2csc(-c3c[nH]c4ccc(Br)cc34)n2)c2cccnc21,29% (inactive)
10,COc1ccc(/C=C(/C(=O)n2cnnn2)c2cc(OC)c(OC)c(OC)c2)cc1,-50.3% (active)
11,Cc1ccc2c(-n3nc(C#N)c(C#N)c3N)cc(=O)[nH]c2c1,107% (inactive)
12,Cc1ccnc(Nc2ccc([N+](=O)[O-])c(NCCN3CCOCC3)n2)c1,-20.5% (active)
13,O=C(Nc1ccc(Cl)cc1)Oc1c(Cl)c(Cl)c(Cl)c(Cl)c1Cl,96.5% (inactive)
14,CCCCCCCCCCCCCCCCCCOc1ccccc1CC(=O)NCC[N+]1(C)CCCCC1,60.5% (inactive)
15,CCOC(=O)c1cc(C(=O)c2cc(OC)c(OC)c(OC)c2)n2ccccc12,-41.8% (active)
16,COc1ccc(C(=O)c2cc3c(N)c(C(=O)Nc4ccccc4)sc3nc2C)cc1,-5.47% (active)
17,COc1cc(/C=C2\CN(S(=O)(=O)c3ccccc3)C/C(=C\c3cc(CN4CCCCC4)c(O)c(OC)c3)C2=O)cc(CN2CCCCC2)c1O,-88.6% (active)
18,CCOC(=O)C1=C(C)/C(=C\c2[nH]c(C)c(C(=O)OCC)c2C)N=C1C,80.6% (inactive)
19,Clc1ccccc1-c1cnn2cc(-c3ccccc3)cnc12,44.8% (inactive)
20,CCOC(=O)C1=C(C)C(Cl)=N/C1=C\c1[nH]c(Cl)c(C)c1C(=O)OCC,103% (inactive)

row,SMILES,growth
1,N=C(N)c1ccc(-c2ccc(-c3cc(Cl)cc(Cl)c3)s2)nc1,44.6% (inactive)
2,O=C(Nc1ncc(Cc2cc(C(F)(F)F)ccc2Cl)s1)c1cccs1,1.23% (active)
3,N#C/C(=C\c1cn(Cc2ccccc2)c2ccccc12)C(=O)Nc1ncc(Cc2ccccc2Cl)s1,-15.1% (active)
4,CCN(CC)Cc1cc(Nc2ccnc3cc(Cl)ccc23)ccc1O,97.8% (inactive)
5,CNC(=O)c1ccccc1Nc1nc(Nc2cc(OC)c(OC)c(OC)c2)ncc1Br,6.45% (active)
6,COc1ccc2c(c1)c(-c1nc(-c3c[nH]c4ncccc34)cs1)cn2CCO,66.5% (inactive)
7,COc1ccc(CNc2c3ccccc3nc3ccccc23)c(OC)c1,38.7% (inactive)
8,Nc1nc(N)c(N=Nc2ccccc2)c(-c2ccccc2)n1,73.1% (inactive)
9,CC(C)(C)n1cc(-c2ccnc(NCCCNS(=O)(=O)c3cccc4ccccc34)c2)c(-c2cccc(F)c2)n1,90.4% (inactive)
10,COC(=O)c1nc(-c2ccccc2)oc1S(=O)(=O)NCC(c1ccc(Cl)cc1)N1CCOCC1 (stereo not given),64.8% (inactive)
11,C/C(=N\O)c1ccc(NC(=O)CSc2nnc(-c3cc(-c4ccc(S(N)(=O)=O)cc4)nc4ccccc34)n2-c2ccccc2)cc1,69.5% (inactive)
12,COc1ccc2c(c1)CCc1[nH]nc(-c3cc(OC)c(OC)c(OC)c3)c1-2,-30.3% (active)
13,O=C(CN1CCN(c2cc3c(cc2F)c(=O)c(C(=O)O)cn3C2CC2)CC1)N/N=C/c1ccco1,102% (inactive)
14,CC(=O)OC(c1ccccc1)C1CCOC1=O (stereo not given),96.3% (inactive)
15,COc1ccc(C(=O)Cn2c(C(=O)c3ccc(Cl)cc3)nc3ccccc32)cc1,-8.55% (active)
16,CCOC(=O)c1cnc2c(N=Nc3ccc(OC)cc3)c(N)nn2c1N,95% (inactive)
17,O=C(CC(=O)Nc1cccc(C(=O)O)c1)Nc1cccc(C(=O)O)c1,87.4% (inactive)
18,CCN1C(=O)N(CC)C2C1NN=c1s/c(=C3\C(=O)N(CCC(C)C)c4ccccc43)c(=O)n12 (stereo not given),-31.3% (active)
19,CC(C)(C)n1cc(-c2ccnc(NCCNS(=O)(=O)c3ccc(O)cc3)c2)c(-c2cccc(O)c2)n1,101% (inactive)
20,O=C1/C(=C\c2cccc3nccnc23)SC(=S)N1CCc1ccc(O)cc1,97.4% (inactive)
